Source: PubChem BioAssay AID1851 (National Center for Advancing Translational Sciences (NCATS), 2009)
In all, about 16,000 compounds went through this assay and about 5,800 (36%) were called active. Roughly 23% stayed inconclusive and do not appear here. Calls come from the whole dose curve; as a rule, active = well fitted curve in the direction sought with a large enough effect; inconclusive = small, poorly fitted or top-dose-only effect, or effect the other way; inactive = no such curve, though single readings can be large or run the other way. Some of the results follow.

The molecules below were run against Cytochrome P450 2C19 (Homo sapiens) (UniProt P33261) (assay: Cytochrome panel assay with activity outcomes). Conditions: recombinant CYP, pro-luciferin dealkylation, luminescence, p450-cyp2c19; series mostly up to 57.1 µM.
% is set by controls: 0 for no effect and ±100 for the full control effect.

Cytochrome P450 2C19 (Homo sapiens), sequence (P33261 whole entry, looked up): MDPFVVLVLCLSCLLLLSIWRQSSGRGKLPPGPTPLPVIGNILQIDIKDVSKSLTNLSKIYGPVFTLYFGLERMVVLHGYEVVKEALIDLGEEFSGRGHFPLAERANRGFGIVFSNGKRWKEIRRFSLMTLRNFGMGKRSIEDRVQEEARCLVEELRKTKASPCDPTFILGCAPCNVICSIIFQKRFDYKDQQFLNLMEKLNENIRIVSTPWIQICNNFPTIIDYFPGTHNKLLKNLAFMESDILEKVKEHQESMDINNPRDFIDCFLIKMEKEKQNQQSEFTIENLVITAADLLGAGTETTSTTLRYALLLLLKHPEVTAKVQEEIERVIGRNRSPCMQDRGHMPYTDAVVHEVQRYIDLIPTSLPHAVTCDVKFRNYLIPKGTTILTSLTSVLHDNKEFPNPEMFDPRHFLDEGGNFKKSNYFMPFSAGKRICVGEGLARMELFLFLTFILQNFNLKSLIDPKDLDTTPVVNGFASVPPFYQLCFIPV

Row | SMILES | AC50 | activity, negative = inhibition
1 | O=Nc1ccc(NOC(=O)c2ccc(Br)cc2)cc1 | inactive | –
2 | O=C(c1cccc(F)c1)N1CCC2(CCCN(Cc3nccs3)C2)CC1 | inactive | –
3 | COC(=O)C1CSC(C(=O)OC)N1C(=O)Nc1ccccc1 (stereo not drawn) | 10 µM (active) | –
4 | c1ccc(-c2nc(-c3cccs3)[nH]c2-c2ccccc2)cc1 | 6.31 µM (active) | –
5 | N=c1n(-c2ccccc2)c(O)cc(=O)n1-c1ccccc1 | inactive | –
6 | Cc1nnc(-c2cccc(Br)c2)c2cn(-c3ccc(Br)cc3)nc12 | 5.01 µM (active) | –
7 | Clc1ccccc1CNCC1CCC(CNCc2ccccc2Cl)CC1 (stereo not drawn) | 0.794 µM (active) | –
8 | CC(C)NC(=O)N1CCCC2(CCN(C(=O)c3cccn3C)CC2)C1 | inactive | –
9 | Cc1cccc(Oc2ncc(-c3ccc(Cl)cc3)cn2)c1C | 14.1 µM (active) | –
10 | COc1ccc2[nH]cc(CCNc3cc(-c4cccnc4)ncn3)c2c1 | 25.1 µM (active) | –
11 | CCCn1c(N)[n+](CC(=O)c2ccco2)c2ccccc21 | inactive | –
12 | COc1cc(OC)c(C2C(C(=O)O)c3ccccc3C(=O)N2C)cc1OC (stereo not drawn) | inactive | –
13 | CCS(=O)(=O)N1CCC(C(=O)NCCCOC)CC1 | inactive | –
14 | CSc1ccccc1NC(=O)CSCc1ccc(C)cc1 | 1.78 µM (active) | –
15 | CSc1cccc(NC(=O)OC2CCCCCCCCCCC2)c1 | – | -41.3% [at 11.4 µM] (inactive)
16 | Cc1ccc(-c2cc(C(=O)NCc3ccco3)c3ccccc3n2)s1 | 3.98 µM (active) | –
17 | CCNc1ncc2nc(CCc3ccccc3)c(=O)n(CCOC)c2n1 | 10 µM (active) | –
18 | O=C(O)CCC(=O)N1CCc2cc(S(=O)(=O)N3CCCCC3)ccc21 | inactive | –
19 | O=C(CCN1CCN(CC(=O)Nc2ccccc2Cl)CC1)Nc1ccccc1F | 2.51 µM (active) | –
20 | Clc1ncccc1-c1nc2ccccc2n1Cc1ccccc1 | 28.2 µM (active) | –
21 | Cc1noc2ncnc(Oc3ccc4ccccc4c3)c12 | 7.08 µM (active) | –

Row | SMILES | AC50 | activity, negative = inhibition
22 | O=C(CCNC(=O)Cn1ccc2ccccc2c1=O)NCCCN1CCN(c2ccc(F)cc2)CC1 | inactive | –
23 | O=[N+]([O-])c1ccc(N2CCCCC2)c(Cl)c1N1CCCCC1 | 1.41 µM (active) | –
24 | Cn1c(=O)c2[nH]c([C@@H]3CC(=O)C[C@H](c4nc5c([nH]4)c(=O)n(C)c(=O)n5C)N3)nc2n(C)c1=O | – | 1.66% [at 11.4 µM] (inactive)
25 | CCNc1ncc2nc(-c3ccc(Cl)cc3)c(=O)n(C3CC3)c2n1 | inactive | –
26 | O=C(c1coc2ccccc2c1=O)N1CCN(c2cccc(C(F)(F)F)c2)CC1 | 14.1 µM (active) | –
27 | COc1cccc(-c2cncnc2-n2ccnc2)c1 | 0.631 µM (active) | –
28 | COc1ccc2[nH]cc(CCNc3ccnc(-c4ccoc4)n3)c2c1 | 0.501 µM (active) | –
29 | NS(=O)(=O)c1ccc(N=Nc2ncccc2O)cc1 | – | -17% [at 11.4 µM] (inactive)
30 | Cc1ccc(C)c(-c2nn(-c3cc(N4CCN(CCO)CC4)ccc3[N+](=O)[O-])c(=O)c3ccccc23)c1 | inactive | –
31 | CSCC[C@@H]1NC(=O)C/C=C\[C@@H](C)COC(=O)[C@H](C)COC1=O | – | -10.8% [at 11.4 µM] (inactive)
32 | OC(CN1CCCCC1)CN1CCCCC1 | inactive | –
33 | Cc1ccc(Nc2ccc(-n3ccnc3)nn2)cc1C | 0.0501 µM (active) | –
34 | c1ccc([C@@H]2CN3CCSC3=N2)cc1 | inactive | –
35 | O=C(c1cc(C(F)(F)F)cc(C(F)(F)F)c1)N1CCC[C@@]2(CCN(Cc3ccncc3)C2)C1 | 0.2 µM (active) | –
36 | CN(C)c1ccc(-c2cncnc2NCc2cccnc2)cc1 | 0.0316 µM (active) | –
37 | CC(C)(C)NC[C@H](O)c1cc(O)cc(O)c1 | inactive | –
38 | CN1CCN(c2nc(-c3cccnc3)nc3ccccc23)CC1 | inactive | –
39 | c1ccc(CNc2ccnc(-c3ccc4c(c3)OCO4)n2)cc1 | 2 µM (active) | –
40 | COc1ccc(C(F)(F)F)cc1N/C=C\c1nnnn1-c1ccccc1 | 1.12 µM (active) | –
41 | COc1cccc(C2=NOC(C(=O)NCCN3CCOCC3)C2)c1 (stereo not drawn) | inactive | –
42 | O=c1c2ccccc2sc2c(CO)ccc(NCCN3CCCCC3)c12 | – | -24.6% [at 11.4 µM] (inactive)

Row | SMILES | AC50 | activity, negative = inhibition
43 | Cc1ccccc1CS(=O)(=O)Cc1ccc(C(=O)NCc2cccnc2)o1 | 3.55 µM (active) | –
44 | CCOc1ccc(OCC)c(-c2c(=O)n(OCc3ccc(C(C)(C)C)cc3)c3ccccc3[n+]2[O-])c1 | 1.58 µM (active) | –
45 | CCNc1ncc2nc(CCc3ccccc3)c(=O)n(C3CC3)c2n1 | 6.31 µM (active) | –
46 | CCOC(=O)c1ccc(NC(=O)CC2NCCNC2=O)cc1 (stereo not drawn) | inactive | –
47 | CCC[C@@H]1C[C@@]1(CCC)C(NC(=O)c1ccco1)c1ccc(Cl)cc1 (stereo partly drawn) | 3.16 µM (active) | –
48 | CCn1c(O)c(/C=C2\C=Nc3ccccc32)sc1=Nc1ccc(C)cc1 | 2 µM (active) | –
49 | O=C(O)[C@@H](O)[C@@H](O)[C@@H](O)[C@@H](O)c1nc2ccccc2s1 | 3.16 µM (active) | –
50 | CCS(=O)(=O)N1CCC(C(=O)NCc2ccccc2OC)CC1 | 39.8 µM (active) | –
51 | CN(C)Cc1cc(C(C)(C)C)ccc1-c1ccc(C(C)(C)C)cc1CN(C)C | – | 39.4% [at 11.4 µM] (inactive)
52 | COc1cc(=O)n(C)c2c(OC[C@@H](O)C(C)(C)O)cccc12 | inactive | –
53 | CCC1C(=O)N=C(SCC(=O)Nc2ccc(C(=O)OC)cc2)NC1=O (stereo not drawn) | 22.4 µM (active) | –
54 | CCCCCc1nnc(NC(=O)C(=O)OCC)s1 | inactive | –
55 | CCC(=O)N(C)/C=C1\Sc2ccccc2C1=O | 20 µM (active) | –
56 | C=CCSc1nc(C)cc(/C=C\c2ccccc2)c1C#N | 5.62 µM (active) | –
57 | CNc1ccnc(-c2ccccc2CN(C)C)n1 | inactive | –
58 | COc1ccc(CNc2cc(-c3ccccc3Cl)ncn2)c(OC)c1 | 2 µM (active) | –
59 | O=C(NC1CCCC1)C1CC(c2ccc(F)cc2)=NO1 (stereo not drawn) | 10 µM (active) | –
60 | COc1ccc(-n2c(=O)c(-c3cn(C)c4ccccc34)nc3cncnc32)cc1 | 15.8 µM (active) | –
61 | Cc1c2c(nc3ccccc13)-c1cccc(=O)n1C2 | inactive | –
62 | COC(=O)C/C=C\[C@H](C)[C@H](CO)NS(=O)(=O)c1ccc(C)cc1 | – | 44.8% [at 11.4 µM] (inactive)
63 | Cc1ccccc1NC(=O)CN1CCC(n2nnc3ccccc32)CC1 | 17.8 µM (active) | –

Row | SMILES | AC50 | activity, negative = inhibition
64 | COCCNc1ncnc2ccc(-c3cccc(NS(C)(=O)=O)c3)cc12 | inactive | –
65 | CC(C)CN(CC(C)C)C1=N/C(=C\c2ccco2)C(=O)N1c1ccccc1 | 2.82 µM (active) | –
66 | CCN(CC)CCOC(=O)[C@@H](Cc1cccc2ccccc12)C[C@@H]1CCCO1 | – | -28.4% [at 25.6 µM] (inactive)
67 | CC(C)=NO[C@@H](C)CN1CCCCc2nc(C)c(C)cc21 | – | -14.1% [at 11.4 µM] (inactive)
68 | C/C(=N\N=C(c1ccccc1)c1ccccc1)c1cccs1 | 3.55 µM (active) | –
69 | Cc1ccc2ccccc2c1CSc1nc(N)nc2c1ncn2CC(C)C | 3.98 µM (active) | –
70 | COc1cccc(Cn2c(=O)c(-c3ccccc3)nc3cnc(N4CCN(C)CC4)nc32)c1 | inactive | –
71 | CCON=C1C(C)(C)C(C)(C)C(C)(C)C1(C)C | – | -8.06% [at 11.4 µM] (inactive)
72 | CN1[C@@H](CC(=O)c2ccccc2)CCC[C@@H]1C[C@@H](O)c1ccccc1 | inactive | –
73 | O=C(O)c1ccc(CSc2nc3ccccc3o2)cc1 | 35.5 µM (active) | –
74 | Cn1c(=O)c2[nH]c(CCS)nc2n(C)c1=O | – | -13.4% [at 11.4 µM] (inactive)
75 | O=C(COC(=O)c1cccnc1)c1ccc(Cl)c(Cl)c1 | 2.24 µM (active) | –
76 | C/C(N)=C(/C#N)C(=O)CSc1nnc(COc2cc(C)ccc2C)o1 | 3.55 µM (active) | –
77 | Cc1ccc(CSc2nnc(-c3ccncc3)n2CC2CCCO2)cc1 (stereo not drawn) | 4.47 µM (active) | –
78 | CCCC(=O)Nc1ccc(C(=O)Nc2cc(C(F)(F)F)ccc2Cl)cc1 | 20 µM (active) | –
79 | CCOC(=O)N/N=C1/C[C@@H](O)[C@@H](O)[C@@H]2[C@@H]3C(=O)N(c4cccc(Oc5ccccc5)c4)C(=O)[C@H]3CC[C@@H]12 | – | -10.2% [at 11.4 µM] (inactive)
80 | COc1ccc(C2=Nc3cccc4cccc(c34)N2)cc1 | inactive | –
81 | Cc1cc(C(C)(C)C)c(O)c(C)c1CC1=NCCN1 | inactive | –
82 | CC(C)N=c1cc2n(-c3ccc(Cl)cc3)c3ccccc3nc-2cc1Nc1ccc(Cl)cc1 | – | -25.3% [at 25.6 µM] (inactive)
83 | COc1cc(S(C)=O)ccc1-c1nc2ncccc2[nH]1 (stereo not drawn) | – | 18.6% [at 25.6 µM] (inactive)
